Laboratory results as given in PubChem BioAssay AID1159580 (chemical genetic matrix, 2015).
The campaign covered roughly 5,500 compounds. About 2,000 (36%) were called active. Not shown: some 18% with an inconclusive outcome. Rule as the data show it: active = normalized growth mostly below about 0.91 (no sharp cut-off); inconclusive = no clear call, values can overlap the other calls; inactive = mostly above about 0.92. The list shows a part of the results.

Experiment: chemical genetic growth profiling, strain panel (AID 1159580);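 also: tested at 20 µM; growth read once vehicle control cultures reached saturation at 30 °C; 1 = growth at the plate median or of vehicle wells; lower values mean less growth of the strain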
Settings: growth OD
[1] = S. cerevisiae deletion strains, locus YAL013W, strain DEP1, stronger effect = lower value
[2] = S. cerevisiae deletion strains, locus YCL061C, strain MRC1, stronger effect = lower value
[3] = S. cerevisiae deletion strains, locus YDR150W, strain NUM1, stronger effect = lower value
[4] = S. cerevisiae deletion strains, locus YGR229C, strain SMI1, stronger effect = lower value
[5] = S. cerevisiae deletion strains, locus YHR030C, strain SLT2, stronger effect = lower value
[6] = S. cerevisiae deletion strains, locus YJR075W, strain HOC1, stronger effect = lower value
[7] = S. cerevisiae deletion strains, locus YNL322C, strain KRE1, stronger effect = lower value
[8] = S. cerevisiae deletion strains, locus YPL055C, strain LGE1, stronger effect = lower value
[9] = S. cerevisiae deletion strains, locus YPL241C, strain CIN2, stronger effect = lower value

Measured: normalized growth

Cc1ccc(C(=O)Nc2ccc(S(=O)(=O)O)c3cc(S(=O)(=O)O)cc(S(=O)(=O)O)c23)cc1NC(=O)c1cccc(NC(=O)Nc2cccc(C(=O)Nc3cc(C(=O)Nc4ccc(S(=O)(=O)O)c5cc(S(=O)(=O)O)cc(S(=O)(=O)O)c45)ccc3C)c2)c1
inactive: [1] 1.03 | S. cerevisiae deletion strains, locus YAL021C, strain ccr4, stronger effect = lower value 1.03 | S. cerevisiae deletion strains, locus YAL026C, strain drs2, stronger effect = lower value 1 | S. cerevisiae deletion strains, locus YAL030W, strain snc1, stronger effect = lower value 1.01 | S. cerevisiae deletion strains, locus YAL040C, strain CLN3, stronger effect = lower value 0.968 | S. cerevisiae deletion strains, locus YBL061C, strain skt5, stronger effect = lower value 1.01 | S. cerevisiae deletion strains, locus YBR009C, strain hhf1, stronger effect = lower value 0.98 | S. cerevisiae deletion strains, locus YBR023C, strain chs3, stronger effect = lower value 1.04 | S. cerevisiae deletion strains, locus YBR171W, strain sec66, stronger effect = lower value 1.03 | S. cerevisiae deletion strains, locus YBR231C, strain swc5, stronger effect = lower value 1.02 | S. cerevisiae deletion strains, locus YBR279W, strain paf1, stronger effect = lower value 1.02 | S. cerevisiae deletion strains, locus YCL011C, strain gbp2, stronger effect = lower value 1.02 | S. cerevisiae deletion strains, locus YCL016C, strain dcc1, stronger effect = lower value 1.03 | S. cerevisiae deletion strains, locus YCL061C, strain MRC1 (second series), stronger effect = lower value 1 | [2] 1.03 | S. cerevisiae deletion strains, locus YCL069W, strain vba3, stronger effect = lower value 1.01 | S. cerevisiae deletion strains, locus YCR088W, strain abp1, stronger effect = lower value 1.01 | S. cerevisiae deletion strains, locus YDL005C, strain med2, stronger effect = lower value 1.02 | S. cerevisiae deletion strains, locus YDL040C, strain nat1, stronger effect = lower value 1.01 | S. cerevisiae deletion strains, locus YDR001C, strain nth1, stronger effect = lower value 1.01 | S. cerevisiae deletion strains, locus YDR069C, strain doa4, stronger effect = lower value 1.02 | S. cerevisiae deletion strains, locus YDR137W, strain rgp1, stronger effect = lower value 1.05 | [3] 0.998 | S. cerevisiae deletion strains, locus YDR159W, strain sac3, stronger effect = lower value 1 | S. cerevisiae deletion strains, locus YDR195W, strain ref2 1.02 | S. cerevisiae deletion strains, locus YDR297W, strain sur2, stronger effect = lower value 1.01 | S. cerevisiae deletion strains, locus YDR334W, strain swr1, stronger effect = lower value 1.03 | S. cerevisiae deletion strains, locus YDR335W, strain msn5, stronger effect = lower value 1.02 | S. cerevisiae deletion strains, locus YDR363W, strain ESC2, stronger effect = lower value 1.01 | S. cerevisiae deletion strains, locus YDR392W, strain spt3, stronger effect = lower value 0.975 | S. cerevisiae deletion strains, locus YEL003W, strain gim4, stronger effect = lower value 1.01 | S. cerevisiae deletion strains, locus YEL037C, strain rad23, stronger effect = lower value 1.01 | S. cerevisiae deletion strains, locus YEL061C, strain CIN8 (second series), stronger effect = lower value 1.01 | S. cerevisiae deletion strains, locus YER002W, strain NOP16, stronger effect = lower value 1.03 | S. cerevisiae deletion strains, locus YER015W, strain faa2, stronger effect = lower value 0.999 | S. cerevisiae deletion strains, locus YER016W, strain bim1, stronger effect = lower value 1.01 | S. cerevisiae deletion strains, locus YER111C, strain swi4, stronger effect = lower value 1.03 | S. cerevisiae deletion strains, locus YER155C, strain BEM2 (second series), stronger effect = lower value 1.03 | S. cerevisiae deletion strains, locus YFR010W, strain ubp6, stronger effect = lower value 1.01 | S. cerevisiae deletion strains, locus YGL167C, strain pmr1, stronger effect = lower value 1.01 | S. cerevisiae deletion strains, locus YGL173C, strain kem1, stronger effect = lower value 1.02 | S. cerevisiae deletion strains, locus YGL227W, strain vid30, stronger effect = lower value 1.03 | S. cerevisiae deletion strains, locus YGL240W, strain doc1, stronger effect = lower value 1.04 | S. cerevisiae deletion strains, locus YGL253W, strain hxk2, stronger effect = lower value 1.03 | [4] 1.04 | S. cerevisiae deletion strains, locus YHR013C, strain ard1, stronger effect = lower value 1.05 | S. cerevisiae deletion strains, locus YHR027C, strain rpn1, stronger effect = lower value 1.03 | [5] 1.11 | S. cerevisiae deletion strains, locus YHR079C, strain IRE1, stronger effect = lower value 1.1 | S. cerevisiae deletion strains, locus YHR142W, strain chs7, stronger effect = lower value 1.04 | S. cerevisiae deletion strains, locus YJL092W, strain hpr5, stronger effect = lower value 1.02 | S. cerevisiae deletion strains, locus YJL095W, strain BCK1 (second series), stronger effect = lower value 1.01 | S. cerevisiae deletion strains, locus YJL095W, strain BCK1, stronger effect = lower value 1.09 | S. cerevisiae deletion strains, locus YJL115W, strain asf1, stronger effect = lower value 1.03 | S. cerevisiae deletion strains, locus YJL129C, strain trk1, stronger effect = lower value 1.07 | S. cerevisiae deletion strains, locus YJL154C, strain vps35, stronger effect = lower value 1.03 | S. cerevisiae deletion strains, locus YJL164C, strain tpk1, stronger effect = lower value 1 | S. cerevisiae deletion strains, locus YJL166W, strain qcr8, stronger effect = lower value 1.03 | S. cerevisiae deletion strains, locus YJL187C, strain SWE1, stronger effect = lower value 1.02 | S. cerevisiae deletion strains, locus YJR066W, strain TOR1, stronger effect = lower value 0.998 | [6] 1.01 | S. cerevisiae deletion strains, locus YKL160W, strain elf1, stronger effect = lower value 1.05 | S. cerevisiae deletion strains, locus YKR026C, strain gcn3, stronger effect = lower value 1.02 | S. cerevisiae deletion strains, locus YKR091W, strain srl3, stronger effect = lower value 1.01 | S. cerevisiae deletion strains, locus YLL001W, strain dnm1, stronger effect = lower value 1.07 | S. cerevisiae deletion strains, locus YLL026W, stronger effect = lower value 1.01 | S. cerevisiae deletion strains, locus YLL041C, strain sdh2, stronger effect = lower value 1.02 | S. cerevisiae deletion strains, locus YLR027C, strain aat2, stronger effect = lower value 1.02 | S. cerevisiae deletion strains, locus YLR113W, strain HOG1, stronger effect = lower value 1.12 | S. cerevisiae deletion strains, locus YLR221C, strain rsa3, stronger effect = lower value 1.03 | S. cerevisiae deletion strains, locus YLR258W, strain gsy2, stronger effect = lower value 1 | S. cerevisiae deletion strains, locus YLR262C, strain YPT6 (second series), stronger effect = lower value 1.04 | S. cerevisiae deletion strains, locus YLR320W, strain mms22, stronger effect = lower value 1.07 | S. cerevisiae deletion strains, locus YLR342W, strain FKS1, stronger effect = lower value 1.02 | S. cerevisiae deletion strains, locus YLR357W, strain rsc2, stronger effect = lower value 1.03 | S. cerevisiae deletion strains, locus YLR370C, strain arc18, stronger effect = lower value 1.03 | S. cerevisiae deletion strains, locus YLR384C, strain iki3, stronger effect = lower value 1.01 | S. cerevisiae deletion strains, locus YML120C, strain ndi1, stronger effect = lower value 1.04 | S. cerevisiae deletion strains, locus YMR058W, strain fet3, stronger effect = lower value 1.03 | S. cerevisiae deletion strains, locus YMR125W, strain sto1, stronger effect = lower value 1.06 | S. cerevisiae deletion strains, locus YMR129W, stronger effect = lower value 1.01 | S. cerevisiae deletion strains, locus YMR205C, strain PFK2, stronger effect = lower value 1.06 | S. cerevisiae deletion strains, locus YMR231W, strain pep5, stronger effect = lower value 1.01 | S. cerevisiae deletion strains, locus YMR307W, strain GAS1, stronger effect = lower value 0.993 | S. cerevisiae deletion strains, locus YNL071W, strain lat1, stronger effect = lower value 1.02 | S. cerevisiae deletion strains, locus YNL128W, strain TEP1, stronger effect = lower value 1.01 | S. cerevisiae deletion strains, locus YNL175C, strain NOP13, stronger effect = lower value 1.02 | S. cerevisiae deletion strains, locus YNL183C, strain NPR1, stronger effect = lower value 1 | S. cerevisiae deletion strains, locus YNL197C, strain WHI3, stronger effect = lower value 1 | S. cerevisiae deletion strains, locus YNL209W, strain ssb2, stronger effect = lower value 1.02 | S. cerevisiae deletion strains, locus YNL224C, strain SQS1, stronger effect = lower value 1.02 | S. cerevisiae deletion strains, locus YNL248C, strain rpa49, stronger effect = lower value 1.06 | S. cerevisiae deletion strains, locus YNL322C, strain KRE1 (second series), stronger effect = lower value 1.03 | [7] 1.04 | S. cerevisiae deletion strains, locus YNR049C, strain mso1, stronger effect = lower value 1.01 | S. cerevisiae deletion strains, locus YOR001W, strain rrp6, stronger effect = lower value 0.967 | S. cerevisiae deletion strains, locus YOR070C, strain gyp1, stronger effect = lower value 1.02 | S. cerevisiae deletion strains, locus YOR080W, strain dia2, stronger effect = lower value 1.01 | S. cerevisiae deletion strains, locus YOR083W, strain WHI5 (second series), stronger effect = lower value 0.997 | S. cerevisiae deletion strains, locus YOR083W, strain WHI5, stronger effect = lower value 1.04 | S. cerevisiae deletion strains, locus YOR106W, strain vam3, stronger effect = lower value 1.05 | S. cerevisiae deletion strains, locus YOR231W, strain MKK1, stronger effect = lower value 1.11 | S. cerevisiae deletion strains, locus YOR265W, strain rbl2, stronger effect = lower value 1.01 | S. cerevisiae deletion strains, locus YOR270C, strain vph1, stronger effect = lower value 1.11 | S. cerevisiae deletion strains, locus YOR290C, strain snf2, stronger effect = lower value 1.06 | S. cerevisiae deletion strains, locus YPL051W, strain arl3, stronger effect = lower value 1.05 | [8] 1.02 | S. cerevisiae deletion strains, locus YPL078C, strain atp4, stronger effect = lower value 1.06 | S. cerevisiae deletion strains, locus YPL106C, strain sse1, stronger effect = lower value 1.01 | S. cerevisiae deletion strains, locus YPL240C, strain hsp82, stronger effect = lower value 1.01 | [9] 1 | S. cerevisiae deletion strains, locus YPL256C, strain CLN2, stronger effect = lower value 1.14

CSc1nc(N)n(-c2ccccc2)n1
inactive: [1] 1 | S. cerevisiae deletion strains, locus YBR229C, strain ROT2, stronger effect = lower value 1.02 | [2] 1.02 | S. cerevisiae deletion strains, locus YDL101C, strain DUN1, stronger effect = lower value 1 | S. cerevisiae deletion strains, locus YDL134C, strain PPH21, stronger effect = lower value 1.01 | [3] 0.916 | S. cerevisiae deletion strains, locus YEL061C, strain CIN8, stronger effect = lower value 1.06 | S. cerevisiae deletion strains, locus YGR078C, strain PAC10, stronger effect = lower value 1 | [4] 0.99 | [5] 1.05 | S. cerevisiae deletion strains, locus YHR087W, strain rtc3, stronger effect = lower value 1 | S. cerevisiae deletion strains, locus YJR043C, strain POL32, stronger effect = lower value 0.989 | [6] 1 | S. cerevisiae deletion strains, locus YKL190W, strain CNB1, stronger effect = lower value 1.01 | S. cerevisiae deletion strains, locus YLR039C, strain RIC1, stronger effect = lower value 1.03 | S. cerevisiae deletion strains, locus YLR058C, strain SHM2 (second series), stronger effect = lower value 1.02 | S. cerevisiae deletion strains, locus YLR085C, strain ARP6, stronger effect = lower value 0.995 | S. cerevisiae deletion strains, locus YLR262C, strain YPT6, stronger effect = lower value 1.09 | S. cerevisiae deletion strains, locus YML094W, strain GIM5, stronger effect = lower value 0.988 | S. cerevisiae deletion strains, locus YMR219W, strain ESC1, stronger effect = lower value 1 | S. cerevisiae deletion strains, locus YMR263W, strain SAP30, stronger effect = lower value 1 | S. cerevisiae deletion strains, locus YNL153C, strain GIM3, stronger effect = lower value 1 | S. cerevisiae deletion strains, locus YNL298W, strain CLA4 (second series), stronger effect = lower value 1 | [7] 1 | S. cerevisiae deletion strains, locus YNR030W, strain Alg12, stronger effect = lower value 1.02 | [8] 0.994 | [9] 1.01 | S. cerevisiae deletion strains, locus YPR135W, strain CTF4, stronger effect = lower value 1.07 | S. cerevisiae strains, strain wild type, stronger effect = lower value 1.01
